In all, about 4,100 sequences were measured (“RBNS R-value (6-mer enrichment in protein-bound RNA vs input library)”: median about 0.99, highest 2% from about 1.4 on). The entries come from a sample that favours the highest values as a whole.
Test system: PfIESI-1 RRM domain (Plasmodium falciparum ortholog aa 875-1232, GST fusion)
Experiment: RBNS R-value (6-mer enrichment in protein-bound RNA vs input library) (ratio); higher = stronger binding preference; the methods of the paper give 50 / 100 / 500 nM protein instead
Outline: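 RNA-recognition-motif regions of orthologous proteins from three Plasmodium species were expressed in E. coli as GST fusions and purified. They were incubated at room temperature with an in vitro transcribed library of random 40-mer RNA, then captured on glutathione magnetic agarose beads and washed three times. Bound RNA and input library were reverse transcribed and sequenced on a MiSeq, and 6-mers from one replicate were scored. The R-value is each motif's enrichment in bound RNA over input, computed with the Burge lab pipeline.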

| Sequence | RBNS R-value (protein concentration: 250 nM) | RBNS R-value (protein concentration: 500 nM) | RBNS R-value (protein concentration: 1000 nM) |
| --- | --- | --- | --- |
| GCUUGU | 0.92 | 0.92 | 0.939 |
| GGAUGA | 1.23 | 1.25 | 1.17 |
| GUCUUA | 0.784 | 0.786 | 0.826 |
| CGAUUC | 1.25 | 1.25 | 1.2 |
| AUCUGA | 1.24 | 1.3 | 1.19 |
| AAUUGU | 0.865 | 0.926 | 0.948 |
| AAAAAC | 1.13 | 1.3 | 1.2 |
| CAUCAU | 0.806 | 0.8 | 0.838 |
| AUUCCG | 1.2 | 1.14 | 1.16 |
| GGCACU | 1.11 | 1.03 | 1.07 |
| GCAUGC | 1.01 | 0.974 | 1 |
| CUGAUA | 1.57 | 1.71 | 1.43 |
| GAGUCA | 0.969 | 0.989 | 0.99 |
| GAGAAG | 1.33 | 1.36 | 1.29 |
| CAUUAG | 0.827 | 0.851 | 0.841 |
| CGAGGC | 1.15 | 1.08 | 1.17 |
| UCGGCU | 0.925 | 0.885 | 0.937 |
| UGAUCC | 1.38 | 1.38 | 1.26 |
| CUUGAU | 2.01 | 2.15 | 1.74 |
| GAACUU | 0.955 | 0.971 | 0.985 |

| Sequence | RBNS R-value (protein concentration: 250 nM) | RBNS R-value (protein concentration: 500 nM) | RBNS R-value (protein concentration: 1000 nM) |
| --- | --- | --- | --- |
| AGAGAG | 1.19 | 1.25 | 1.24 |
| ACCUGG | 1.19 | 1.11 | 1.17 |
| UCUAGU | 0.878 | 0.906 | 0.899 |
| CCUGAG | 1.47 | 1.26 | 1.34 |
| CACCUC | 1.07 | 1 | 1.05 |
| GAUGAC | 1.8 | 1.8 | 1.51 |
| AAUCAA | 0.817 | 0.94 | 0.899 |
| GAUGAU | 2.43 | 2.58 | 1.9 |
| GGUGAA | 0.997 | 1.06 | 1.06 |
| GCACUA | 0.903 | 0.86 | 0.892 |
| UGAUUC | 2.44 | 2.61 | 1.97 |
| UGAUUA | 2.21 | 2.58 | 1.94 |
| GGAUUU | 1.03 | 1.02 | 1.02 |
| GGAUUG | 1.02 | 1.02 | 1.02 |
| UAUGCG | 0.899 | 0.892 | 0.894 |
| UUGACU | 1.07 | 1.06 | 1.05 |
| AUUUGA | 1.45 | 1.59 | 1.34 |
| UUGGGU | 0.975 | 0.933 | 0.982 |
| CCCAGA | 1.39 | 1.32 | 1.3 |
| CCCUGU | 0.962 | 0.898 | 0.981 |

| Sequence | RBNS R-value (protein concentration: 250 nM) | RBNS R-value (protein concentration: 500 nM) | RBNS R-value (protein concentration: 1000 nM) |
| --- | --- | --- | --- |
| GUGAUA | 1.31 | 1.43 | 1.28 |
| AUACUA | 0.816 | 0.825 | 0.779 |
| CAUUGA | 1.33 | 1.37 | 1.22 |
| GACUAA | 0.913 | 0.983 | 0.945 |
| CCAAAU | 0.978 | 1.04 | 0.995 |
| GGAUCC | 1.04 | 0.978 | 1.05 |
| GAAUAC | 0.992 | 1.04 | 0.993 |
| CUCCCU | 0.934 | 0.873 | 0.909 |
| AGCUGU | 0.94 | 0.939 | 0.951 |
| GUGAGA | 1.02 | 1.08 | 1.1 |
| AGUGAC | 1.02 | 1.05 | 1.03 |
| GGUACC | 1.07 | 1 | 1.08 |
| UACCUA | 0.87 | 0.814 | 0.831 |
| GAUUGC | 1.7 | 1.68 | 1.42 |
| GAUAGU | 1.01 | 1.06 | 1 |
| GAUAAC | 1.16 | 1.26 | 1.15 |
| GGCUGG | 1.06 | 1 | 1.08 |
| AUUCGU | 0.903 | 0.913 | 0.916 |
| GUGCGC | 0.961 | 0.907 | 0.975 |
| UCGAUA | 0.937 | 0.932 | 0.928 |
